# Assay outcomes from PubChem BioAssay.
# mcGAS lum – mouse cGAS inhibition by luminescence; AID 1259399; inhibition, % at 12.5 µM; recombinant cGAS, Kinase-Glo ATP depletion luminescence; hit rate 0.15% among 160,000;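 also: 0% = negative control wells and 100% = reference inhibitor with no enzyme activity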
# Target sequence (Q8C6L5 whole entry, looked up): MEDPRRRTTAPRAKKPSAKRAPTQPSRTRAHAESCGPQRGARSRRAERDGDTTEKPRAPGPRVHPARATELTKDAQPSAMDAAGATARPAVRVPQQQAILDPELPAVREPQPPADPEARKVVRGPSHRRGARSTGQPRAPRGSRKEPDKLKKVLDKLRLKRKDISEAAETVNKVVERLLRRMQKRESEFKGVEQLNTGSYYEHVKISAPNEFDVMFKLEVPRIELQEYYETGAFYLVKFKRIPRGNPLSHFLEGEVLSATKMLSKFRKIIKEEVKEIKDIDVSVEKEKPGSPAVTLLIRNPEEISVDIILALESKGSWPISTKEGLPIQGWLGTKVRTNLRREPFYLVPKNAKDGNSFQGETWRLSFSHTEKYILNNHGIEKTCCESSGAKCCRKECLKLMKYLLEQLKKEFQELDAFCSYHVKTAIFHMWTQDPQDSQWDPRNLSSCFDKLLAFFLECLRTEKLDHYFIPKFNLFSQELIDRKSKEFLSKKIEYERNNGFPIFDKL
# NPYLR7 agonist – activates Aedes aegypti NPYLR7 receptor | HEK293T NPYLR7/Galpha15, GCaMP6s calcium fluorescence | activation, % at 10 µM | hit rate 0.15% among 270,000 | AID 1259423; in the data active = activation above about 40%;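 also: 0% = vehicle and 100% = reference agonist at the receptor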
# hcGAS inh – inhibitors of human cGAS | Q8N884 | recombinant h-cGAS, ATP depletion, Kinase-Glo luminescence | inhibition, % at 12.5 µM | hit rate 0.081% among 290,000 | AID 1259398;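 also: 0% = vehicle reaction and 100% = reaction without DNA for no activity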
# An asterisk follows results filed as active; . = no result given; + = active, no number; ! = a repeat was not active. The list is not random: actives were taken first. Their share in the collection is about 0.3%. Rule as the data show it, unless noted: active = inhibition above about 40%; inactive = the rest.
SMILES,mcGAS lum,NPYLR7 agonist,hcGAS inh
O=C1CSC(=S)N1N=Cc1ccc(-c2nc3ccccc3s2)o1,.,25,-1
FC(F)(F)c1nc(N2CCCC2c2ccc3c(c2)OCCO3)c2ccccc2n1 (stereo not drawn),.,6,-5
CCN1CCc2c(sc(NC(C)=O)c2-c2nc3ccccc3s2)C1,94*,5,73*
CCn1cc(CN(C)c2nc(C)cc(C3CCC3)n2)cn1,.,-1,-4
CCCCC(=O)Oc1ccccc1C(=O)O,-5,.,-6
Cc1ccc2[nH]c(O)c(N=Nc3ccc(C(F)(F)F)cn3)c2c1,-1,-16,2
COc1ccc(NCc2cc(OC)c3c(c2)OCCO3)cn1,-6,3,-6
COc1ccc(NC(=O)CSc2nc3c(cnn3CCO)c(=O)[nH]2)cc1OC,.,3,-1
Cc1ccc(NC(=O)CNCCCc2ccncc2)cc1C,-9,.,-8
COCC(C)(NC(=O)c1cncc(C)c1)c1ccccc1 (stereo not drawn),.,5,-7
O=C(C1=NN(c2ccccc2)C2C(=O)N(c3ccccc3)C(=O)C12)c1ccccc1 (stereo not drawn),-4,65*,-5
CN(C(=O)CCl)c1nnc(C23CC4CC(CC(C4)C2)C3)s1,60*,0,-1
Cc1c(C#N)sc(NC(=O)CCl)c1C#N,45*,2,7
COc1ccc(NCc2ccc(OC)c(Br)c2)cn1,-9,86*,-13
CCOC(=O)c1cc(-c2ccc(N3CCN(C(=O)Cc4cccc(OC)c4)CC3)cc2)n(-c2ccc(OC)cc2)n1,-5,.,-7
CCN(Cc1csc(COc2cccc(C)c2C)n1)C(=O)c1ccccc1F,88*,25,-3
Cc1cccc(OCc2nc(CN(CCN(C)C)C(=O)c3ccccc3F)cs2)c1C,-3,11,-5
CC(=NNc1ncnc2sc(C)c(C)c12)c1ccccn1,.,59*,45*
OC(c1ccccc1)=c1ccc2cccc3ncnc1c23,.,2,-6
CCOC(=O)C1=C(O)/C(=C\c2cccc(OCC)c2O)SC1=Nc1cccc(F)c1,-6,11,-3
CCOC(=O)N1CCc2c(sc(NC(=O)C(C)C)c2-c2nc3ccccc3s2)C1,.,5,-4
N#CC1C(=N)SC(=N)C(C#N)C1c1ccccc1F (stereo not drawn),59*,47*!,68*!
CC(=O)O[C@@H](C)C(=O)N1CCN(c2nccc(-c3cccc(C(F)(F)F)c3)n2)CC1,-7,4,-5
COc1cccc(C2CC(c3ccc(Br)cc3)=NN2C(C)=O)c1OC (stereo not drawn),.,-4,-10
COC(=O)CSc1nnc(C(C)C)c2cnn(-c3ccccc3OC)c12,-16,-12,-6
SMILES,mcGAS lum,NPYLR7 agonist,hcGAS inh
Oc1ccccc1C1=NNC2(CC3CC2C2CCCC32)S1 (stereo not drawn),.,-8,78*
COc1ccc(S(=O)(=O)NC(C)c2ccncc2)cc1F (stereo not drawn),.,2,-15
CNN=Cc1cc(Br)cc(Br)c1O,13,25,11
COc1ccc(NC(=O)N2CCCN(c3nc(Cc4ccc(Cl)cc4)ns3)CC2)cc1,-5,-5,-14
CN(CC1COc2ccccc2O1)C(=O)CCl (stereo not drawn),54*,-5,-7
CN(Cc1ccc2nccnc2c1)Cc1c(C(=O)N(C)Cc2ccccc2)nc2ccccn12,.,5,-6
CC(=O)O[C@@H](C)C(=O)N1CCN(c2ncccc2NC(=O)c2ccc3c(c2)OCO3)CC1,-3,-5,1
CCCCN(CC(=O)N1CC(=O)N(c2cccc(C)c2)C1)C(=O)COc1ccc(Cl)cc1,4,5,4
N#CC(=Cc1c(F)c(F)c(F)c(F)c1F)c1ccccn1,-4,99*,-1
Cc1c(-n2cccc2)cccc1[N+](=O)[O-],-5,-7,0
CCCc1cc(=O)n2[nH]c(COC)c(-c3ccc(C)cc3)c2n1,.,-17,-5
CCOC(=O)COc1cc2c(-c3cc4ccccc4o3)cc(=O)oc2cc1C,-6,0,-3
C[C@H]1O[C@H](O[C@@H]2[C@@H](O[C@H]3CC[C@@]4(C)C(CC[C@]5(C)C4CC=C4[C@@H]6CC(C)(C)CC[C@]6(C(=O)O)CC[C@]45C)[C@]3(C)CO)OC[C@@H](O)[C@H]2O)[C@@H](O)[C@H](O)[C@@H]1O (stereo partly drawn),.,53*,1
CN1CCC(N(C)Cc2cn[nH]c2-c2ccc(F)cc2)C1 (stereo not drawn),-9,2,-7
O=C(NCCN1CCCC1)C1(c2ccc(F)cc2)CCOCC1,.,1,-16
CCOc1ccc2nc3cc(N)ccc3c(N)c2c1,.,72*,99*
CC1CCCCC1OCCNC(=O)C1(c2ccc(F)cc2)CCC1 (stereo not drawn),.,55*,-3
CCOC(=O)C1(C)CCCCCN1C(=O)c1ccc2c(c1)CCO2 (stereo not drawn),.,-2,1
Cc1cc(O)c(CN2CCN(CCO)CC2)c2c1C(=O)/C(=C/c1ccco1)O2,-10,28,-2
Cc1ncc(CNC(=O)N2CCC(C(C)C)CC2)s1,.,2,-4
Cc1ccc(N=c2c([N+](=O)[O-])nn(-c3ccc(Cl)cc3)n2O)cc1Br,.,-2,-8
Cc1ccoc1C(=O)N1Cc2cnn(Cc3ccc(F)cc3)c2C1,-18,.,-4
CCN1C(=Cc2ccc3cc(C)ccc3[n+]2CC)Sc2ccccc21,.,74*,8
COc1ccc(C=C2Oc3cc(O)ccc3C2=O)c(OC)c1,.,34,-8
CCCCc1nc(N2CCCN(C(=O)c3ccccc3F)CC2)c2c(C)nn(-c3ccccc3)c2n1,-5,9,-2
SMILES,mcGAS lum,NPYLR7 agonist,hcGAS inh
COc1ccc(CN2C(=O)c3ccccc3C2=O)cc1F,.,8,-1
O=C(Sc1cccc2cccnc12)c1ccccc1Cl,44*,-7,60*
CC(NC(=O)c1ccc2c(c1)OCO2)c1nnc(SCc2ccccc2)n1-c1ccc([N+](=O)[O-])cc1 (stereo not drawn),-6,-5,-8
CC(C)c1ccc(C2CC(=O)N(CC(=O)N(C)Cc3ccccc3)C(=O)N2)cc1 (stereo not drawn),-4,.,-4
CCOC(=O)c1c(N=Cc2nc(-c3ccccc3)oc2O)sc(C)c1C,-3,-5,-5
Cc1c(C(=O)NCc2ccc(C#N)cc2)sc(=O)n1Cc1cccc(F)c1,.,17,-4
O=c1[nH]c2n[nH]c(=S)n2c2c1CCCC2,.,-2,51*
CCc1nc(N=C(N)N)nc2cc(C)ccc12,.,62*,4
N#CC1C(=N)SC(=N)C(C#N)C1c1ccc(F)cc1F (stereo not drawn),24,0,18
COc1cc2oc(=O)cc(C)c2c(OC)c1OC(C)=O,.,-1,2
Cc1ccccc1CNc1ncnc2c1ncn2C1OC(CO)C(O)C1O (stereo not drawn),-6,78*,-10
COc1ccc(N=C2SCCCN2C(=S)NC2CC3CCC2C3)cc1OC (stereo not drawn),-6,7,-8
CC(C)N=c1c([N+](=O)[O-])nn(-c2ccc(Cl)cc2)n1O,-9,95*,-3
COc1ccc(NC(=O)CCC(=O)N2CCc3ccccc3C2)cn1,-4,-4,-4
COc1ccc(-c2cc(C(=O)NCCN3CCCCC3)c(C)n2-c2ccc(C)cc2)cc1,-6,-3,-13
CCC1(O)CC(OC2CC(N(C)C)C(OC3CC(O)C(OC4CCC(=O)C(C)O4)C(C)O3)C(C)O2)c2c(cc3c(c2O)C(=O)c2c(O)cccc2C3=O)C1C(=O)OC (stereo not drawn),.,-10,79*
